Test results reported in PubChem BioAssay (NCATS).
Results filed as inconclusive are left out. A number with no mark means an inactive call. Active and inactive are the calls of the source. The call rests on the fitted dose curve; in most records, active means well fitted inhibition curve with a large enough effect; inconclusive means small, poorly fitted or top-dose-only effect; inactive means no such curve, though single readings can be large or run the other way.

Each compound was assayed on Zika virus NS2B-NS3 protease (unlinked) (assay: Optimization of GU AMC qHTS for Zika virus inhibitors: Unlinked NS2B-NS3 protease assay (AID 1347151; further: nearly all actives have a fitted effect of over 80% in size;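 on activity change, negative = inhibition: 0% = no-inhibitor control and -100% = no-enzyme control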)). Details: recombinant ZIKV NS2B-NS3 protease, fluorogenic AMC substrate; series mostly up to 52.5 µM; activity change, negative = inhibition: at the top concentration.
In short: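 Unlinked protease (25 nM final); buffer 10 mM Tris-HCl pH 8.0 + 0.01% Tween 20; AMC substrate; 15 min RT, dark; Δfluorescence normalized to no-inhibitor/no-enzyme controls; 4-parameter Hill fit.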
Potency means the concentration at half of the fitted maximal effect.

Row | Compound | activity change, negative = inhibition [%] | Potency
1 | CN1CCN(C2Cc3ccccc3Sc3ccc(Cl)cc32)CC1 (configuration not stated) | 4.12 | 
2 | CC(C(O)c1ccc(O)cc1)N1CCC(Cc2ccccc2)CC1 (configuration not stated) | 7.83 | 
3 | CC(=O)OCC(=O)[C@@]1(O)CC[C@H]2[C@@H]3CCC4=CC(=O)CC[C@]4(C)[C@H]3C(=O)C[C@@]21C | 5.86 | 
4 | CC[C@H]1CN2CCc3cc(OC)c(OC)cc3[C@@H]2C[C@@H]1C[C@H]1NCCc2cc(OC)c(OC)cc21 | 30.4 | 
5 | Nc1ncnc2c1ncn2[C@@H]1O[C@H](CO)[C@@H](O)[C@H]1O | 3.39 | 
6 | CCN(CC)CCCC(C)Nc1c2ccc(Cl)cc2nc2ccc(OC)cc12 (configuration not stated) |  | 23.8 µM (active)
7 | N[C@H](C(=O)O)c1ccc(O)cc1 | -20.3 | 
8 | OCCN1CCN(CCCN2c3ccccc3Sc3ccc(Cl)cc32)CC1 | 29.7 | 
9 | C[C@]12C[C@H](O)[C@H]3[C@@H](CCC4=CC(=O)CC[C@@]43C)[C@@H]1CC[C@@H]2C(=O)CO | 5.8 | 
10 | NC(=O)c1ncn([C@@H]2O[C@H](CO)[C@@H](O)[C@H]2O)n1 | 2.41 | 
11 | Cc1cc(N)c2ccccc2[n+]1CCCCCCCCCC[n+]1c(C)cc(N)c2ccccc21 |  | 23.8 µM (active)
12 | C#CCN(C)Cc1ccccc1 | -1.04 | 
13 | CN(C)CCCN1c2ccccc2Sc2ccc(Cl)cc21 | 27.9 | 
14 | CC1=C(CC(=O)O)c2cc(F)ccc2/C1=C\c1ccc(S(C)=O)cc1 (configuration not stated) | -6.48 | 
15 | N=c1c[n+](N2CCOCC2)[n-]o1 | -3.82 | 
16 | CC(C)(C)c1onc(OCP(=O)(O)O)c1CC(N)C(=O)O (configuration not stated) | 4.16 | 
17 | CCN(CC)CCNC(=O)c1c(C)[nH]c(/C=C2\C(=O)Nc3ccc(F)cc32)c1C | 5.84 | 
